PubChem BioAssay (NCI)
Compounds without any hit were thinned out: in the full panel of roughly 79,000, 15% have a hit. A number with no mark means an inactive call. Activity calls are given as the source filed them. Cut-off read from the data, not from the text of the source: active = growth inhibition above about 70%; inactive = the rest.

Key:
[1] = NCI Yeast Anticancer Drug Screen. Data for the rad50 strain (AID 155);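 note: 0% = growth of vehicle-only cultures of the same strain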; conditions: S. cerevisiae rad50 strain growth inhibition; at 50.0 µM; active compounds read high
Summary of the method: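 DNA repair mutant yeast, compound exposure, growth read-out; inhibition is taken relative to vehicle.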

[2] = NCI Yeast Anticancer Drug Screen. Data for the mec2-1 strain (AID 157); conditions: S. cerevisiae mec2-1 strain, at 50.0 µM, active compounds read high
Summary of the method: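 Test agents were screened against the mec2-1 yeast strain, with defined DNA repair or cell cycle alteration. Growth was scored as inhibition against vehicle-only controls.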

[3] = NCI Yeast Anticancer Drug Screen. Data for the sgs1 mgt1 strain (AID 161);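 note: 0% = growth of cultures given vehicle only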; conditions: S. cerevisiae sgs1 mgt1 strain, at 50.0 µM, active compounds read high
Summary of the method: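 Mutant yeast exposed to compound; growth scored against vehicle-only wells.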

[4] = NCI Yeast Anticancer Drug Screen. Data for the cln2 rad14 strain (AID 165);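 note: 0% = growth equal to vehicle treated cultures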; conditions: S. cerevisiae cln2 rad14 strain, at 50.0 µM, active compounds read high
Summary of the method: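 Growth of compound-exposed yeast (cln2 rad14 genotype) measured and expressed as inhibition relative to vehicle.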

[5] = NCI Yeast Anticancer Drug Screen. Data for the bub3 strain (AID 167); conditions: S. cerevisiae bub3 mutant strain, at 50.0 µM, active compounds read high
Summary of the method: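 In this screen, a yeast mutant lacking normal mitotic checkpoint function is challenged with compound. Relative growth versus vehicle gives the inhibition value.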

[6] = NCI Yeast Anticancer Drug Screen. Data for the mlh1 rad18 strain (AID 175); conditions: S. cerevisiae mlh1 rad18 strain growth inhibition; at 50.0 µM; active compounds read high
Summary of the method: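 In this whole-cell yeast screen, a strain with altered DNA damage repair is challenged with compound, and its growth is measured against matched vehicle-treated controls.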

SMILES	growth inhibition [1]	growth inhibition [2]	growth inhibition [3]	growth inhibition [4]	growth inhibition [5]	growth inhibition [6]
CC/C(C)=N/NC(=O)c1ccc([N+](=O)[O-])cc1	22.7%	12%	20.8%	8.6%	0.95%	16.6%
COc1ccc(C(Cc2cc(OC)c(OC)cc2Br)NC=O)cc1OC (stereo not drawn)	0.3%	7.35%	-7.55%	-3.15%	5%	31.4%
CC1(C)C2CCC1(C)C(S)C2 (stereo not drawn)	7.5%	-1%	-2.75%	-57.1%	-2%	11.9%
Cc1cc2oc3c(c2c(=O)[nH]1)C(=O)c1ccccc1C3=O	-6.55%	-1.3%	-8%	-17.4%	-21.8%	-5.85%
O=Nc1c(O)c(S(=O)(=O)O)cc2cc(S(=O)(=O)O)ccc12	24.9%	-1.8%	51.1%	17.9%	37.6%	11.2%
O=C(CCCC(=O)NNC(=O)Nc1cccc(Cl)c1)NNC(=O)Nc1cccc(Cl)c1	-13.2%	-2.2%	-10.9%	-12.9%	-1.7%	-10.6%
O=Cc1cc(N=Nc2ccc(S(=O)(=O)O)cc2)ccc1O	5.8%	-35.5%	-1.45%	14.9%	-17.6%	3.6%
Cc1cccc2nc(-c3ccccn3)n(CCc3ccccn3)c12	-5.2%	5.35%	1.65%	-18.5%	-8.2%	17.2%
CCCCOCCOCCOS(=O)(=O)c1ccc(C)cc1	11.1%	1.6%	12.6%	5%	10.2%	13.9%
CNC(=O)NC1CCC(C)CC1 (stereo not drawn)	2%	2.6%	1.5%	-14.3%	-6.25%	7.85%
CN1CCC(=C2c3ccccc3CC(O)c3sccc32)CC1 (stereo not drawn)	24.2%	5.7%	-16.6%	3.5%	9.2%	39%
CC1(c2cccc[n+]2Cc2ccc(Cl)c(Cl)c2)OCCO1	6.7%	1.65%	0.2%	-18.3%	-2.2%	14.2%
Cc1cc(C)c(S(=O)(=O)c2cccs2)c(C)c1	-7%	-10.2%	-8.25%	-6.45%	5.25%	-2.8%
CC(=O)NC1c2ccccc2CCC1OC(C)=O (stereo not drawn)	-16.4%	-8.05%	22.9%	-1.8%	-8.55%	-34.8%
COc1c(C=O)c2c(c(OC)c1OC)-c1ccc(OC)c(=O)cc1[C@@H](NC(C)=O)CC2	12.5%	-9.6%	-0.25%	7.15%	2.9%	-0.95%
COc1cccc2c1C(=O)c1c(O)c3c(c(O)c1C2=O)C[C@@](O)(C(C)=O)CC3S(=O)(=O)O (stereo partly drawn)	-14%	-7.45%	-24.4%	-8.85%	-14.9%	9.7%
CC/C(=N\NS(=O)(=O)c1ccc(C)cc1)c1ccc(Br)cc1	27.4%	-7.2%	-1.6%	-7.3%	-3.6%	3.4%
COc1cc2c(cc1O)CCN[C@@]21CS[C@H]2c3c(OC(C)=O)c(C)c4c(c3C(COC1=O)N1C2C2NC(Cc3cc(C)c(OC)c(O)c32)[C@@H]1O)OCO4 (stereo partly drawn)	91.5% (active)	94% (active)	93.7% (active)	91.5% (active)	92.2% (active)	91.2% (active)
[O-][N+]1=CCCC1	4.4%	-13.9%	-0.65%	-5.5%	-0.2%	-16.4%

SMILES	growth inhibition [1]	growth inhibition [2]	growth inhibition [3]	growth inhibition [4]	growth inhibition [5]	growth inhibition [6]
Clc1nc(C(Cl)Cl)nc2ccccc12	9.65%	10.8%	14.2%	2.9%	16.1%	12.4%
O=C(Cc1ccccc1)OCC(=O)c1ccc(-c2ccccc2)cc1	-1.05%	15.1%	0.9%	39.8%	19.1%	-5.15%
COC(=O)c1ccc(OC)cc1O	1.5%	1.8%	-13.4%	-19.9%	3.2%	-2%
CCOC(=O)c1ccc(-c2ccc(C(=O)OCC)cc2[N+](=O)[O-])c([N+](=O)[O-])c1	14.8%	12.8%	11.8%	17%	9.7%	15%
CCn1ncc2c1nc(-c1ccccc1)c[n+]2[O-]	17.1%	4%	-34.5%	-12.4%	-44.9%	-52%
COc1ccc(C[n+]2ccccc2C#N)cc1OC	4.7%	-13.8%	-10.4%	-15.8%	4.25%	3.2%
C/C(C/C(C)=N/C(N)=S)=N\C(N)=S	-37.5%	-23.1%	-15.8%	-12.4%	0.15%	-13.5%
Cc1ncc(C(N)=O)c(N)n1	21%	-2.05%	-11.6%	-42%	-13.6%	8.3%
COc1ccc(CCC2c3cc(OC)c(OC)cc3CCN2C)cc1OC (stereo not drawn)	-41.5%	-15.7%	-6.75%	5.35%	-19.9%	-4.85%
COC(=O)C([O][Ge]([CH3])([CH3])[CH3])c1ccccc1 (stereo not drawn)	8.75%	-15.1%	-1.5%	21.2%	-12.9%	-12.7%
CC(C)CCc1ccc(O)cc1	5%	-10.9%	-27.2%	-31.9%	0.65%	-5.15%
O=C(O)C1CC1(C(=O)O)C(=O)O (stereo not drawn)	9.75%	4.05%	-6.95%	3.45%	-0.05%	-1.1%
CC1(C)CC([NH-])(C(=O)O)CC(C)(C)N1O.CC1(C)CC([NH-])(C(=O)O)CC(C)(C)N1O.[Pt+2]	-5.65%	-8.75%	-6.5%	-45.6%	-1.05%	-23.8%
N[N+]1(CCS(N)(=O)=O)CCOCC1	-1.95%	-12.6%	-0.9%	-31.2%	-8.3%	13.5%
CCCn1c(C)nc2c(N)cc(C)cc21	-5.9%	-2.9%	-6.05%	-44.5%	-1.5%	-0.8%
CCO/C(Cc1ccc(Cl)cc1)=N/NC(N)=S	39.6%	2%	24.9%	24.1%	21.2%	-15.5%
Cc1nc(C(N)=S)sc1C(=O)/C=C/c1c(O)ccc2ccccc12	49.4%	9.55%	33.4%	23.8%	31.1%	40.3%
Cc1cc(C)c(N(C)C(=O)CCC(=O)O)c(Br)c1	3.1%	-3.05%	-13.2%	0.05%	9%	-6.45%
CC1(C)OC(=O)CC2(C)OC12 (stereo not drawn)	-8%	-52.3%	-11.2%	-16.4%	-5.9%	-19.2%
